Results filed as inconclusive are left out. Where a call stands in place of a potency, no number is given. The source made the active and inactive calls. Calls come from the whole dose curve; as a rule, active = well fitted inhibition curve with a large enough effect; inconclusive = small, poorly fitted or top-dose-only effect; inactive = flat fitted curve, though single readings scatter.
Potency is the fitted concentration of half-maximal effect.

This assay in a line: P-glycoprotein substrates identified in KB-8-5-11 adenocarcinoma cell line, qHTS therapeutic library screen (AID 1346987). Note: nearly all actives have a fitted effect of over 65% in size. Conditions: KB-8-5-11 (P-gp overexpressing) viability, CellTiter-Glo, 72 h; series mostly up to 44.5 µM. The procedure, abridged: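 Luminescence from CellTiter-Glo, read 5 min after addition, quantified survival of KB-8-5-11 (P-gp-overexpressing) cells exposed to compounds for 72 h. AC50 was derived from concentration-response curves.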
For `CC(C)c1ccc(NC(=O)Cn2cnc3c2c(=O)n(C)c(=O)n3C)cc1`, the Potency entry is “inactive”.

For `C=CC(=O)Nc1ccc2ncnc(Nc3cccc(Br)c3)c2c1`, the Potency was 8.2 µM (active). The result for `C[C@@H]1O[C@@H](O[C@H]2[C@@H]3C=CO[C@@H](O[C@@H]4O[C@H](CO)[C@@H](O)[C@H](O)[C@H]4O)[C@@H]3[C@@]3(CO)O[C@@H]23)[C@H](O)[C@H](OC(=O)/C=C/c2ccccc2)[C@H]1O` reads “inactive”; that for `COC(=O)c1sccc1S(=O)(=O)Nc1ccc(Nc2ccccc2)cc1OC`, “inactive”. In the case of `CSCC[C@H](NC(=O)[C@H](Cc1ccc(OS(=O)(=O)O)cc1)NC(=O)[C@@H](N)CC(=O)O)C(=O)NCC(=O)N[C@@H](Cc1c[nH]c2ccccc12)C(=O)N[C@@H](CCSC)C(=O)N[C@@H](CC(=O)O)C(=O)N[C@@H](Cc1ccccc1)C(N)=O`, the Potency entry was “inactive”. Regarding `C=C(C(=O)OC[C@H]1O[C@@H](OC(=O)/C=C/c2ccccc2)[C@H](O)[C@@H](O)[C@@H]1O)C(O)CO` (some centres undefined), the Potency entry is “inactive”.

On to `Nc1ncnc2c1c(-c1ccc(Cl)cc1)nn2-c1cccc(-c2cnnn2Cc2cccc(-c3ccccc3)c2)c1`, for which the Potency was 16.4 µM (active). As for `CC1(NC(=O)c2ccc(C#Cc3cccc(F)c3)cn2)COC1`, the entry is “inactive”; as for `CC(=O)OC1C(O)CC2(C)C(CCC3(C)C2CC=C2C4C5(CCC(CO[C@@H]6O[C@H](CO)[C@@H](O)[C@H](O)[C@H]6O)(OC5=O)C4(C)O)C(O)CC23C)C1(C)C` (some centres undefined), “inactive”; as for `CCn1c(=O)n([C@H]2CCCN(c3nccc(-c4cc5ccccc5o4)n3)C2)c2ccccc21`, “inactive”.

Take `Clc1ccc(Nc2nc3ccccc3c3nc(C4CCCCC4)[nH]c23)cc1Cl`: the Potency was 16.4 µM (active).

As to `C=C1C(=O)O[C@@H]2C[C@]3(C)[C@@H](CCC(C)O)[C@@H]3C[C@H]12` (some centres undefined), the Potency result was “inactive”.

Regarding `C[C@H](/C=C/[C@H](C)C(C)(C)O)[C@H]1CC[C@H]2/C(=C/C=C3C[C@@H](O)C[C@H](O)C3)CCC[C@]12C`, the Potency is 8.2 µM (active). The result for `CCCCc1ccc(NS(=O)(=O)c2ccc(F)cc2)cc1` reads “inactive”. On to `CC(=O)[C@H]1CC[C@H]2[C@@H]3CC=C4C[C@@H](OS(=O)(=O)O)CC[C@]4(C)[C@H]3CC[C@]12C`, for which the Potency result was “inactive”. The result for `CC[C@H]1OC(=O)[C@H](C)[C@@H](O[C@H]2C[C@@](C)(OC)[C@@H](O)[C@H](C)O2)[C@H](C)[C@@H](O[C@@H]2O[C@H](C)C[C@H](N(C)C)[C@H]2O)[C@](C)(O)C[C@@H](C)[C@@H]2N[C@@H](COCCOC)O[C@@H]([C@H]2C)[C@]1(C)O` reads “inactive”; that for `CC(CN(C)C)CN1c2ccccc2S(=O)(=O)c2ccccc21` (centres undefined), “inactive”.

For `CC/C(C)=C/C(=O)OC1C(OC2(C)CCC3C(C4C(C)CCC42)C3(C)C)OC(C)C(O)C1O` (centres undefined), the Potency entry was “inactive”. The result for `CC(C)CCCCC(=O)N[C@@H](CO)C(=O)N[C@@H](CC(C)C)C(=O)[C@@]1(CO)CO1` reads “inactive”. On to `Cc1c(C2=CCN(C(=O)N(C)C(C)C)CC2)nnn1-c1cccnc1F`, for which the Potency entry was “inactive”. As to `CCCC1(CCC)CCC2(CCN(CCCN(CC)CC)C2)CC1`, the Potency was 2.31 µM (active).

With `CO/N=C(\C(=O)N[C@@H]1C(=O)N2C(C(=O)OCOC(=O)C(C)(C)C)=C(/C=C\c3scnc3C)CS[C@H]12)c1csc(N)n1`, the Potency result is “inactive”. `COc1cc(C(=O)NC(=S)Nc2cccc(NC(=O)c3ccccc3)c2)cc(OC)c1OC`: the Potency result is “inactive”. The result for `CC(C)=CCCC1(C)C2CCC1(C)C(O)C2` (centres undefined) reads “inactive”; that for `CC1CCCC[C@H]2C(=O)C=C[C@H](O)[C@@H]2CC(=O)O1` (some centres undefined), 7.31 µM (active). On to `CC(=O)Nc1cccc(-c2csc(Nc3cc(C)ccn3)n2)c1`, for which the Potency entry was “inactive”.

In the case of `CN(C)CCN(Cc1ccc(-c2ccc(CNCCc3ccccc3)cc2)cc1)C(=O)CCC1CCCC1`, the Potency is 4.11 µM (active).

As for `C=C(C)C(=O)O[C@H]1/C(C=O)=C\CC/C(CO)=C/[C@H]2OC(=O)C(=C)[C@@H]2[C@@H]1OC`, the Potency result was “inactive”. On to `O=C(NCC1CCN(Cc2cccc(Cl)c2)CC1)[C@@H]1CCCN(c2ncnc3c2nc2n3CCCC2)C1`, for which the Potency result was “inactive”. The result for `Cc1ccc(/C(=C\CN2CCCC2)c2cccc(/C=C/C(=O)O)n2)cc1` reads “inactive”; that for `C=C1C(=O)OC2/C=C(\C)CC/C=C(\C)CC(OC(C)=O)C12` (centres undefined), “inactive”; that for `CCCCNc1ncc2c(-c3ccc(S(=O)(=O)N4CCOCC4)cc3)nn(C3CCC(O)CC3)c2n1` (centres undefined), 7.31 µM (active). Regarding `COc1cc2[nH]c(C)c(CCN3CCN(c4ccccc4)CC3)c2cc1OC`, the Potency entry was “inactive”.

Regarding `CC(C)(S)C(=O)N[C@@H](CS)C(=O)O`, the Potency result was “inactive”. As for `COc1cc(/C=C2\CC[C@H]3COC[C@@H](c4cc(F)c(F)c(F)c4)N3C2=O)ccc1-n1cnc(C)c1`, the Potency result was “inactive”. For `COc1c2c(c(C)c3c1C(=O)OC3)O[C@@]1(C)C[C@@H](OC(C)=O)[C@]34O[C@](OC)(CC[C@]3(C)[C@H]1C2)OC4(C)C`, the Potency result was “inactive”. As for `O=C(Cn1c(=O)sc2ccc(Cl)cc21)N1CCN(CCO)CC1`, the entry is “inactive”.

For the compound `O=C(OCCO)c1ccccc1O`, the Potency result is “inactive”.

In the case of `CC(=O)OC1C(OC(=O)c2ccccc2)C2C(C)(C)CCC(OC(C)=O)C2(C)C23CCC(C)(C2)C(=O)CC13` (centres undefined), the Potency result is “inactive”.

These data come from PubChem BioAssay (NCATS).
